# Measurements: the supplement of paper PMC7156485
# Several values for one entry are separate records, joined by “and”; a condition that tells them apart may be missing. Equal values may be shown once. ± gives the standard deviation of the averaged measurements.
# Legend:
# Conditions in all cases: concentration: 10 µM; 24 h
# HCC1569 [1] = test: cell number relative to DMSO (% of DMSO); higher = more cells (less growth inhibition / toxicity)
# Procedure, shortened: (§1)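 H1.0 nuclear intensity or cell number is stated as percent of the plate control, based on the median of replicates, and HCC1569 values were smoothed for positional effects. These came from HCC1569 and TDF cells treated with compounds at 10 µM for 24 h at 37 °C in triplicate, then fixed in 3.7% formaldehyde and stained with a rabbit anti-H1.0 antibody, an AlexaFluor 647 secondary and DAPI.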
# TDF [2] = test: as above
# Procedure, shortened: as §1
# TDF [3] = test: H1.0 immunofluorescence intensity relative to DMSO (% of DMSO); higher = stronger H1.0 induction, active = 120 or more
# Procedure, shortened: as §1
# HCC1569 [4] = test: H1.0 immunofluorescence intensity relative to DMSO (% of DMSO); higher = stronger H1.0 induction, active = 140 or more
# Procedure, shortened: as §1
# 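For H1.0 immunofluorescence intensity relative to DMSO in this document: TDF is a line of transformed human dermal fibroblasts of mesenchymal origin.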
# 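For cell number relative to DMSO in this document: TDF denotes transformed human dermal fibroblasts of mesenchymal origin.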
SMILES,cell number (HCC1569 [1]),cell number (TDF [2]),H1.0 immunofluorescence intensity (TDF [3]),H1.0 immunofluorescence intensity (HCC1569 [4])
"Clc1ccc(C(c2ccccc2Cl)C(Cl)Cl)cc1 (stereo unspecified) [1-(2-Chlorophenyl)-1-(4-chlorophenyl)-2,2-dichloroethane]",96.1,106,98.3 (inactive),92.9 (inactive)
"CCC1Cc2cc(O)ccc2C2=C1c1ccc(O)cc1CC2CC [(R,R)-cis-Diethyl tetrahydro-2,8-chrysenediol]",87.5,110,87.9 (inactive),107 (inactive)
CC(N)C1CCC(C(=O)Nc2ccncc2)CC1.Cl.Cl.O (stereo unspecified),109,104,97.1 (inactive),102 (inactive)
O=c1[nH]c(=O)n(C2CC(O)C(CO)O2)cc1F (stereo unspecified) [Floxuridine],81.3,61.1,112 (inactive),119 (inactive)
CN1CCN(CCCN2c3ccccc3Sc3ccc(Cl)cc32)CC1.O=C(O)C=CC(=O)O.O=C(O)C=CC(=O)O [Prochlorperazine dimaleate],83.7,105,110 (inactive),157 (active)
Cn1sc(=O)n(Cc2ccccc2)c1=O [GSK-3b Inhibitor I],98.9,102,98.3 (inactive),134 (inactive)
NC(CC(=O)[O-])C(=O)O.NC(CC(=O)[O-])C(=O)O.[Mg+2] [magnesium bis[(3S)-3-amino-3-carboxypropanoate]],101,102,94.5 (inactive),109 (inactive)
Cl.c1ccc(C2CN3CCSC3=N2)cc1 (stereo unspecified) [Tetramisole hydrochloride],99.8,114,91.7 (inactive),105 (inactive)
CC1(C)CC(=O)C2=C(C1)NC(=S)NC2c1cccc(O)c1 (stereo unspecified),70.7,9.81,152 (active),118 (inactive)
CN(C)S(=O)(=O)c1ccc2c(c1)C(=Cc1cc3c([nH]1)CCCC3)C(=O)N2,72.9,48,97.5 (inactive),184 (active)
O=C(CO)N1CCC(c2[nH]nc(-c3ccc(Cl)cc3)c2-c2ccncn2)CC1,93.2,105,91.3 (inactive),96 (inactive)
O=C1NC(=O)C(=Cc2ccc3c(c2)OC(F)(F)O3)S1 [PI 3-KbInhibitor II],100,96.8,103 (inactive),112 (inactive)
Cc1ccccc1C(OCCN(C)C)c1ccccc1.O=C(O)CC(O)(CC(=O)O)C(=O)O (stereo unspecified) [Orphenadrine citrate],111,113,91.6 (inactive),96.1 (inactive)
CCCCCC=CCC=CC=CC=CC(SCC(NC(=O)CCC(N)C(=O)O)C(=O)NCC(=O)O)C(O)CCCC(=O)O (stereo unspecified) [Leukotriene C4],99.8,92.2,90.1 (inactive),105 (inactive)
CC(C)[N+](C)(CCOC(=O)C1c2ccccc2Oc2ccccc21)C(C)C.[Br-] [Propantheline bromide],99.3,107,95.1 (inactive),96.9 (inactive)
COc1ccc(C(=O)NCc2ccc(OCCN(C)C)cc2)cc1OC [Itopride],101,104,92 (inactive),118 (inactive)
C[C@@H]1CCN(C(=O)CC#N)C[C@@H]1N(C)c1ncnc2[nH]ccc12,103,109,79 (inactive),96.3 (inactive)
CCCCS(=O)(=O)N[C@@H](Cc1ccc(OCCCCC2CCNCC2)cc1)C(=O)O.Cl.O,99.8,102,97.7 (inactive),104 (inactive)
"CCCCCC(=O)CCC1C(O)CC(O)C1CC=CCCCC(=O)O (stereo unspecified) [13,14-Dihydro-15-keto-prostaglandin F2a]",99.9,94,90.1 (inactive),98.2 (inactive)
COc1cc2nccc(Oc3ccc(NC(=O)Nc4cc(C)on4)c(Cl)c3)c2cc1OC [Tivozanib],79.2,101,99 (inactive),116 (inactive)
CCCCCCCCCCCCCCCCOCC(CO)OC (stereo unspecified) [1-Hexadecyl-2-O-methyl-glycerol],103,109,95.3 (inactive),98.4 (inactive)
CCCCC#Cc1nc(N)c2ncn(C3OC(C(=O)NCC)C(O)C3O)c2n1 (stereo unspecified),93.3,99.3,95.2 (inactive),110 (inactive)
CCOC(=O)OC(C)OC1=C(C(=O)Nc2ccccn2)N(C)S(=O)(=O)c2ccccc21 (stereo unspecified) [Ampiroxicam],105,94.9,99.6 (inactive),116 (inactive)
CCCCCCCCCCCCCCCCCCC(=O)O [Nonadecanoic acid],96.7,102,101 (inactive),98 (inactive)
O=C(C=Cc1ccc(O)c(O)c1)OCCc1ccccc1,74.8 ± 3.7,85.77 ± 0.57,93.1 (inactive),113 (inactive)

SMILES,cell number (HCC1569 [1]),cell number (TDF [2]),H1.0 immunofluorescence intensity (TDF [3]),H1.0 immunofluorescence intensity (HCC1569 [4])
COc1cc2ncnc(Sc3nnc(C)s3)c2cc1OC,63.3,67.7,108 (inactive),160 (active)
CSC(=N)N.CSC(=N)N.O=S(=O)(O)O [S-Methylisothiourea hemisulfate],103,98.6,93.5 (inactive),96.7 (inactive)
COC1CC(OC2C(C)C(=O)OC(C)C(C)C(OC(C)=O)C(C)C(=O)C3(CO3)CC(C)C(OC3OC(C)CC(N(C)C)C3OC(C)=O)C2C)OC(C)C1OC(C)=O (stereo unspecified) [Troleandomycin],102 ± 2.6,108.1 ± 0.42,97.2 (inactive),94.6 (inactive)
C[N+](C)(C)CCOC(=O)CCC(=O)OCC[N+](C)(C)C.[Cl-].[Cl-] [Succinylcholine chloride],100,113,95.5 (inactive),84.7 (inactive)
CC(COc1ccccc1)N(CCCl)Cc1ccccc1.Cl (stereo unspecified) [Phenoxybenzamine hydrochloride],71.6,69.5,105 (inactive),107 (inactive)
CC(=O)Oc1ccc(C(c2ccc(OC(C)=O)cc2)c2ccccn2)cc1 [Bisacodyl],94.2,102,86.4 (inactive),125 (inactive)
"COc1ccc(/C=C\c2cc(OC)c(OC)c(OC)c2)cc1O [2-methoxy-5-[(Z)-2-(3,4,5-trimethoxyphenyl)ethenyl]phenol]",61.6,11.5,179 (active),162 (active)
"Cc1ccc(Cl)c(Nc2ccccc2C(=O)[O-])c1Cl.[Na+] [sodium 2-(2,6-dichloro-3-methylanilino)benzoate]",99.4,111,97.9 (inactive),102 (inactive)
CCCCOC(=O)NC(=O)C1c2ccccc2Oc2ccccc21 [butyl 9H-xanthen-9-ylcarbonylcarbamate],102,106,90.1 (inactive),107 (inactive)
CCCN(CCC)CC1CCCCN1CCNC(=O)N1c2ccccc2C(=O)Nc2cccnc21 (stereo unspecified),98.5,112,87.8 (inactive),100 (inactive)
O=C(Nc1ncc([N+](=O)[O-])s1)c1ccc([N+](=O)[O-])c(Cl)c1 [3-chloro-4-nitro-N-(5-nitrothiazol-2-yl)benzamide],84.1,83.6,108 (inactive),122 (inactive)
"CCCn1c(=O)c2c(ncn2C)n(CCC)c1=O [1,3-Dipropyl-7-methylxanthine]",99.5,101,93.1 (inactive),94.8 (inactive)
O=c1[nH]c2ccccc2n1CCN1CCN(c2cccc(C(F)(F)F)c2)CC1,103,111,95.8 (inactive),101 (inactive)
CCN1CCCC1CNC(=O)c1c(OC)ccc(Br)c1OC (stereo unspecified) [Remoxipride],101,101,96.7 (inactive),108 (inactive)
CCCCCCCC/C=C\CCCCCCCC(N)=O [(9Z)-9-octadecenamide],102,102,102 (inactive),98.7 (inactive)
OCC1=CC(O)C2C=COC(OC3OC(CO)C(O)C(O)C3O)C12 (stereo unspecified) [Aucubin],99.6,107,99.8 (inactive),85 (inactive)
COc1ccc(-c2cc(=O)c3c(O)cc(OC4OC(COC5OC(C)C(O)C(O)C5O)C(O)C(O)C4O)cc3o2)cc1O (stereo unspecified) [Diosmin],104,107,91.8 (inactive),92 (inactive)
COC(=O)C1=C(C)NC(C)=C(C(=O)OCC(C)C)C1c1ccccc1[N+](=O)[O-] (stereo unspecified) [Nisoldipine],94.9,104,89.9 (inactive),116 (inactive)
COc1ccc(C(=O)Nc2c(Cl)cncc2Cl)cc1OC1CCCC1,102,93.3,91 (inactive),106 (inactive)
N#CC(=Cc1c[nH]c2ccccc12)C(=O)c1ccc(O)c(O)c1 [Tyrphostin AG 808],93.1,100,86.2 (inactive),122 (inactive)
CCCCCCCCCCCCCCCC(=O)OC(CC(=O)O)C[N+](C)(C)C.[Cl-] (racemic) [Palmitoyl-DL-Carnitine chloride],94.9,101,104 (inactive),110 (inactive)
CC(=O)Oc1ccccc1C(=O)Oc1ccc(CO[N+](=O)[O-])cc1 [4-[(nitrooxy)methyl]phenyl 2-(acetyloxy)benzoate],50.1,66.5,110 (inactive),143 (active)
CC(C)(C)c1ccc(S(=O)(=O)C=CC#N)cc1,50.3,92.1,98.3 (inactive),135 (inactive)
COc1cccc(-c2cc(=O)c3ccccc3o2)c1N,99.7 and 100 and 98.4,105 and 103,85.6 (inactive) and 92.6 (inactive) and 87.8 (inactive),106 (inactive) and 104 (inactive)
